Test systems include NCI-H23 lung; NCI-H226 lung; NCI-H322M lung; HOP-62 NSCLC; NCI-H460 lung; HOP-92 NSCLC; NCI-H522 lung; A549/ATCC NSCLC; 786-0 renal; COLO 205 colon; DU-145 prostate; K-562 leukemia; MALME-3M melanoma; MDA-MB-231 breast; RXF 393 renal; SF-268 CNS; SF-295 CNS; SF-539 CNS; UACC-257 melanoma; M14 melanoma.
Experiment in all cases: NCI-60 one-dose screen, 48 h (100 = growth as untreated, 0 = no growth, -100 = all killed)
Conditions in all cases: 10 µM unless noted

Values joined by “and” are separate entries in the source; they are usually repeats but may differ in a detail not shown here. Equal entries are not always repeated. Compounds without any hit were thinned out: in the full panel of roughly 83,000, 20% have a hit.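 How to read the values: 0–100, growth inhibition (40 = 60% inhibited); 0, no net growth; -100 to 0, cell death (-40 = 40% of starting cells died; -100 = all dead).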 Active and inactive are the calls of the source. Rule for the calls: active = growth percent below 10; inactive = the rest.

With `Nc1c(C(=O)Nc2ccncc2)sc2nc3c(cc12)CCCCCCCC3`, the growth in the test with NCI-H23 lung was -63.2% (active); in the test on NCI-H226 lung it was 17.6% (inactive); in the test with NCI-H322M lung, -54.4% (active); in the test with HOP-62 NSCLC it was -74.2% (active); in the test with NCI-H460 lung, -66.7% (active); in the test with HOP-92 NSCLC, -76.2% (active). The growth is -84.9% (active) in the test with NCI-H522 lung; -62.7% (active) in the test on A549/ATCC NSCLC; -93.9% (active) with 786-0 renal; -83.2% (active) with COLO 205 colon; -75.5% (active) in the test with DU-145 prostate; -52% (active) with K-562 leukemia. The growth with MALME-3M melanoma was -84.6% (active); with MDA-MB-231 breast, -72.7% (active); with RXF 393 renal, -80.6% (active); with SF-268 CNS it was -62.4% (active); in the test with SF-295 CNS it was -77% (active); in the test on SF-539 CNS, -91.7% (active). Moreover, the growth in the test on UACC-257 melanoma is -75.7% (active); in the test on M14 melanoma, -80.1% (active).

Take `CCNC(=O)Oc1ccc(/C(=C(/C)Cc2ccc(OC)cc2)c2ccc(OCCN(CC)CC)cc2)cc1`: the growth in the test on NCI-H23 lung is 78.2% (inactive); in the test on NCI-H226 lung it was 91.9% (inactive); in the test with NCI-H322M lung it was 76.9% (inactive); with HOP-62 NSCLC, 76.3% (inactive); in the test with NCI-H460 lung, 13.5% (inactive); in the test with HOP-92 NSCLC, 43.3% (inactive). For the same compound, the growth was 58.1% (inactive) in the test with NCI-H522 lung; 51.7% (inactive) in the test with A549/ATCC NSCLC; 53.8% (inactive) in the test on 786-0 renal; -69.1% (active) with COLO 205 colon; 77.3% (inactive) in the test with DU-145 prostate; -45.2% (active) with K-562 leukemia. For the same compound, the growth in the test on MALME-3M melanoma was -17.8% (active); with MDA-MB-231 breast it was 45% (inactive); in the test with RXF 393 renal it was 49.7% (inactive); in the test with SF-268 CNS it was 67.1% (inactive); with SF-295 CNS, 40.8% (inactive); with SF-539 CNS, 74.5% (inactive). Moreover, the growth is -56.3% (active) in the test with UACC-257 melanoma and -63.6% (active) with M14 melanoma.

As to `CN1CCN(Cc2ccc(NC(=O)c3nc4ccc5[nH]ncc5c4c4c3CCCC4)cc2C(F)(F)F)CC1`, the growth in the test on NCI-H23 lung is -21.9% (active); in the test on NCI-H226 lung, 73.4% (inactive); with NCI-H322M lung, 19% (inactive); in the test with HOP-62 NSCLC, -75.9% (active); in the test on NCI-H460 lung, -58.6% (active); with HOP-92 NSCLC, -79.9% (active). Moreover, the growth in the test with NCI-H522 lung was -70.7% (active); with A549/ATCC NSCLC it was -83.1% (active); in the test on 786-0 renal, -85.4% (active); in the test with COLO 205 colon, -86.8% (active); in the test on DU-145 prostate, -73.1% (active); in the test with K-562 leukemia it was -48.4% (active). Moreover, the growth in the test with MALME-3M melanoma was -75.7% (active); in the test on MDA-MB-231 breast it was -81.2% (active); in the test with RXF 393 renal, -97.1% (active); with SF-268 CNS, -75.7% (active); in the test with SF-295 CNS, -67.7% (active); with SF-539 CNS it was -89.3% (active). Further, the growth was -80.3% (active) in the test on UACC-257 melanoma and -64.1% (active) in the test on M14 melanoma.

As for `COc1c(O)c(O)cc2c3c(oc12)CC(c1ccc2c(c1)OCO2)CC3=O` (stereo not given), the growth with NCI-H23 lung is 69.4% (inactive); in the test on NCI-H226 lung, 80% (inactive); with NCI-H322M lung, 73.2% (inactive); in the test on HOP-62 NSCLC it was 71.4% (inactive); in the test with NCI-H460 lung it was 25% (inactive); in the test with HOP-92 NSCLC, 71.7% (inactive). For the same compound, the growth in the test on NCI-H522 lung is 54.2% (inactive); in the test with A549/ATCC NSCLC it was 60.7% (inactive); with 786-0 renal, 52.1% (inactive); in the test on COLO 205 colon, 119% (inactive); in the test on DU-145 prostate, 68.8% (inactive); with K-562 leukemia, 17.2% (inactive). Besides, the growth with MALME-3M melanoma is 95.7% (inactive); in the test on MDA-MB-231 breast it was 70.5% (inactive); in the test with RXF 393 renal, 105% (inactive); in the test on SF-268 CNS, 53.9% (inactive); in the test with SF-295 CNS it was 101% (inactive); in the test on SF-539 CNS, 67.6% (inactive). In addition, the growth in the test on UACC-257 melanoma was 55.3% (inactive); in the test on M14 melanoma it was 23.3% (inactive).

On to `COc1ccc(/C=C2\COc3ccc(O)c(O)c3C2=O)c(OC)c1OC`, for which the growth in the test on NCI-H23 lung is 38.6% (inactive); in the test on NCI-H226 lung, 63.9% (inactive); with NCI-H322M lung, 56.2% (inactive); in the test with HOP-62 NSCLC it was 17.7% (inactive); with NCI-H460 lung it was 24.9% (inactive); with HOP-92 NSCLC, 38.9% (inactive). Moreover, the growth in the test on NCI-H522 lung was -45.2% (active); in the test on A549/ATCC NSCLC, 43.1% (inactive); in the test on 786-0 renal, 28% (inactive); in the test with COLO 205 colon, 72.3% (inactive); in the test on DU-145 prostate it was 13.9% (inactive); in the test on K-562 leukemia it was 9.86% (active). Besides, the growth in the test with MALME-3M melanoma was 24.2% (inactive); in the test with MDA-MB-231 breast, -2.18% (active); with RXF 393 renal it was 50.8% (inactive); in the test with SF-268 CNS, 48% (inactive); with SF-295 CNS it was 91.7% (inactive); in the test with SF-539 CNS, -9.26% (active). The growth with UACC-257 melanoma is 45.6% (inactive); in the test on M14 melanoma, 38.4% (inactive).

Turning to `O=C(Nc1ccc(Cl)c(Cl)c1)Nc1ccc(Cl)c(Cl)c1`, the growth is -36.5% (active) and 4.84% (active) in the test on NCI-H23 lung; 23.7% (inactive) with NCI-H226 lung; -93.6% (active) and 19.2% (inactive) in the test with NCI-H322M lung; -83.4% (active) and 40.8% (inactive) with HOP-62 NSCLC; -63.6% (active) and 4.34% (active) in the test with NCI-H460 lung; -86.2% (active) and -5.71% (active) in the test with HOP-92 NSCLC. Further, the growth in the test with NCI-H522 lung is -83.9% (active) and 6.21% (active); in the test on A549/ATCC NSCLC, -63% (active) and 17.6% (inactive); with 786-0 renal, -63.1% (active) and 20.4% (inactive); in the test on COLO 205 colon, -86.9% (active) and 17.1% (inactive); in the test with DU-145 prostate it was -94.8% (active) and 21.1% (inactive); with K-562 leukemia, -33.4% (active) and 12.4% (inactive). Further, the growth is -16.1% (active) in the test with MALME-3M melanoma; -91.1% (active) and 24.1% (inactive) in the test with MDA-MB-231 breast; -88.2% (active) and 58.8% (inactive) in the test on RXF 393 renal; -80.7% (active) and 31.9% (inactive) in the test with SF-268 CNS; -11.8% (active) in the test on SF-295 CNS; -83.3% (active) and 51.1% (inactive) in the test on SF-539 CNS. The growth in the test with UACC-257 melanoma is -81.9% (active) and 50% (inactive); in the test on M14 melanoma, -85.7% (active) and 33.4% (inactive).

As for `CCCNNC(=O)/C=C/c1ccc(CNCCc2c(C)[nH]c3ccccc23)cc1`, the growth was 38.6% [2.5 µM] (inactive) with NCI-H23 lung; 33.6% [2.5 µM] (inactive) in the test on NCI-H226 lung; 15.9% [2.5 µM] (inactive) with NCI-H322M lung; 3.81% [2.5 µM] (active) in the test with HOP-62 NSCLC; 23.8% [2.5 µM] (inactive) with NCI-H460 lung; -5.2% [2.5 µM] (active) in the test on HOP-92 NSCLC. Also, the growth in the test with NCI-H522 lung is 19.7% [2.5 µM] (inactive); in the test with A549/ATCC NSCLC it was 14% [2.5 µM] (inactive); with 786-0 renal it was 22.8% [2.5 µM] (inactive); in the test on COLO 205 colon, -55.7% [2.5 µM] (active); with DU-145 prostate, 24.4% [2.5 µM] (inactive); in the test with K-562 leukemia, 10.7% [2.5 µM] (inactive). The growth is 20% [2.5 µM] (inactive) in the test on MALME-3M melanoma; 35% [2.5 µM] (inactive) with MDA-MB-231 breast; -17.9% [2.5 µM] (active) in the test on RXF 393 renal; 32.1% [2.5 µM] (inactive) in the test on SF-268 CNS; 18% [2.5 µM] (inactive) in the test on SF-295 CNS; 31.1% [2.5 µM] (inactive) in the test on SF-539 CNS. Moreover, the growth in the test with UACC-257 melanoma was -9.62% [2.5 µM] (active); in the test with M14 melanoma it was 17.7% [2.5 µM] (inactive).

For the origin of these results see PubChem BioAssay (NCI).
